A selection: hits, their analogues and other compounds. The true share with any hit is near 18%.
DT40 TDP1 no CPT = qHTS for Inhibitors of human tyrosyl-DNA phosphodiesterase 1 (TDP1): qHTS in cells in absence of CPT. Potency, µM (series often up to 46.2 µM), for inactives: top-dose activity change, negative = growth inhibition, actives largely listed as inhibitors. 420,000 tested, 15% active. DT40 Tdp1-/- hTDP1 cells, no CPT, ATP luminescence, 48 h; note: potency is the fitted concentration of half-maximal effect; % is set by controls: 0 for no effect and ±100 for the full control effect; nearly all actives have a fitted effect of over 55% in size
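Cells were dispensed at 400 per well, compounds added by pin tool, plates incubated ≥48 hr at 37 °C, then CellTiter-Glo added for 30 min at room temperature before luminescence reading. Line: DT40 Tdp1-/- complemented with hTDP1; camptothecin omitted.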
DT40 TDP1 CPT = growth inhibition of DT40 Tdp1-/-;hTDP1 cells with camptothecin (screen for TDP1 inhibitors) | chicken DT40 Tdp1-/-;hTDP1 cells + 20 nM CPT, ATP luminescence, 48 h | Potency, µM (doses to about 46.2 µM), for inactives: at the top dose activity change, negative = growth inhibition, hits mostly inhibitors | 420,000 tested, 12% active | AID 686979; note: potency is the fitted concentration of half-maximal effect; % is set by controls: 0 for no effect and ±100 for the full control effect; nearly all actives have a fitted effect of over 55% in size
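Chicken DT40 Tdp1-/- cells complemented with human TDP1, 400 cells/well, exposed to compounds plus 20 nM camptothecin for at least 48 h at 37 C; viability read as ATP content by CellTiter-Glo luminescence.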
TDP1 block = inhibitors of human tyrosyl-DNA phosphodiesterase TDP1 | 350,000 tested, 0.28% active | Potency, µM (doses to about 130 µM), without a hit: at the highest dose activity change, negative = inhibition, usual class: inhibitors | recombinant TDP1, AlphaScreen DNA substrate cleavage | Q9NUW8; note: potency is the fitted concentration of half-maximal effect; % is set by controls: 0 for no effect and ±100 for the full control effect; nearly all actives have a fitted effect of over 40% in size
Target sequence (Q9NUW8 whole entry, looked up): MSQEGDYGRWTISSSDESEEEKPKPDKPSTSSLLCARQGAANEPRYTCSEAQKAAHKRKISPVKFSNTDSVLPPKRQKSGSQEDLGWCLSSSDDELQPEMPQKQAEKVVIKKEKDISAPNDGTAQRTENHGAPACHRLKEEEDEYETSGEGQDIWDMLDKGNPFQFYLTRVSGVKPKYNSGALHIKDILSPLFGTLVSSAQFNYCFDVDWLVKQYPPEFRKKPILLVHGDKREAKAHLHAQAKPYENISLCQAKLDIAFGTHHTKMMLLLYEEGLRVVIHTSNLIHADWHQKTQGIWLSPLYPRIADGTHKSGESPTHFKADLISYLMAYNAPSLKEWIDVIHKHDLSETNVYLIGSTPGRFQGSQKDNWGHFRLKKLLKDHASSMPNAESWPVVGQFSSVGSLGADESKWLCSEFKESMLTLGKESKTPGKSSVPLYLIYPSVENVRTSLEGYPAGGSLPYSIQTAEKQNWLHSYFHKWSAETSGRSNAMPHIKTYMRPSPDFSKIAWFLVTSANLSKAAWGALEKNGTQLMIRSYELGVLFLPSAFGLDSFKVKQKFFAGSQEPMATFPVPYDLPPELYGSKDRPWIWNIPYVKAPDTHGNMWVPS
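Recombinant human Tdp1 (E. coli-expressed, 1 nM final) preincubated with compounds 15 min at room temperature, then 5'-biotin/3'-phosphotyrosine-FITC DNA substrate (15 nM final) added for 5 min. AlphaScreen beads (10 ug/ml final) added 10 min; cleavage lowers signal.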
IL1B secr inh = inhibitors of inflammasome signaling (IL-1 beta secretion) | THP-1 LPS/ATP IL-1B secretion, AlphaLISA, 16 h; active compounds read low | activity change, % at 57.5 µM | 360,000 tested, 4.7% active | AID 743279; in the data active = activity change below about -50%; inconclusive = mostly about -30% to -49%; note: % is set by controls: 0 for no effect and ±100 for the full control effect
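THP-1 cells pretreated 1 hr with compounds (up to 57.5 uM final), then stimulated with LPS (250 ng/mL final) plus ATP (1.25 mM final); secreted IL-1B measured by AlphaLISA after 16 hr, decreased signal indicating inhibition.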
TGFb SMAD3 inh = blocks TGF-b signaling; HepG2 CAGA-GFP TGF-b/SMAD3 reporter, GFP fluorescence, 18 h; TGF-beta stimulated, 500 pg/mL final; Potency, µM (highest dose often 46.1 µM), inactives show at the highest dose activity, negative = inhibition, actives largely listed as inhibitors; 410,000 tested, 1.2% active; note: potency is the fitted concentration of half-maximal effect; % is set by controls: 0 for no effect and ±100 for the full control effect; nearly all actives have a fitted effect of over 65% in size
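Cell-based qHTS in HEPG2 carrying a CAGA-GFP Smad reporter; compounds added before 500 pg/mL final TGF-beta, 18 h incubation at 37 degrees C, GFP fluorescence quantified per cell by imaging cytometry.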
HepG2 viability = kills HepG2 cells in TGF-b inhibitor counter-screen; Potency, µM (series often up to 46.1 µM), without a hit: top-dose activity change, negative = cytotoxicity, hits mostly cytotoxic; AID 588856; HepG2 CAGA-GFP viability, ATP luminescence, 18 h; 410,000 tested, 0.76% active; note: potency is the fitted concentration of half-maximal effect
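CellTiter-Glo luminescence gave cytotoxicity after 18 hours at 37 degrees C. The cells were HepG2 CAGA-GFP in 1% FBS DMEM, stimulated with 500 pg/mL TGF-beta after compound addition. %Activity was normalised to no-cell wells (complete cell-killing) and DMSO (no toxicity), and curves were fitted and classified.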
An asterisk follows results filed as active; ? = inconclusive; nt = no result given. Unless noted, calls come from the whole dose curve; as a rule, active = well fitted curve in the direction sought with a large enough effect; inconclusive = small, poorly fitted or top-dose-only effect, or another doubt; inactive = no such curve, though single readings can be large; an effect the other way counts as inactive or inconclusive.

SMILES | DT40 TDP1 no CPT | DT40 TDP1 CPT | TDP1 block | IL1B secr inh | TGFb SMAD3 inh | HepG2 viability
COc1ccc(C(CC(=O)Nc2ccc(Br)cn2)N2Cc3ccccc3C2=O)cc1 (stereo unspecified) | 23µM* | 5.2µM* | 0% | nt | 0% | -15%
O=[N+]([O-])c1ccc2c(c1)/C(=N\O)c1ccccc1-2 | ? | ? | nt | -8 | 2% | -11%
Clc1ccc2c(c1)N=C(N1CCNCC1)c1ccccc1N2 | 9.2µM* | 13µM* | 11% | nt | nt | nt
CC(=O)c1ccc(N2C(=O)N(Cc3ccccc3C#N)c3ccccc3S2(=O)=O)cc1 | ? | 16µM* | 9% | nt | 0% | -25%
CC1CCCN(C(=O)C2CCN(c3nc(-c4ccccc4)nc4c3CCC4)CC2)C1 (stereo unspecified) | 23µM* | ? | 6% | -20 | 15% | -23%
C[C@@H]1CN([C@H](C)CO)C(=O)c2cc(Br)cnc2O[C@@H]1CN(C)C(=O)C1CCOCC1 | -1% | -17% | nt | 24 | 0% | -17%
Cc1cccc(OCCOc2ccccc2C=C(C#N)C#N)c1 | ? | ? | 1% | ? | 10µM* | -83%
CCCOCC(C)O (stereo unspecified) | nt | nt | 9% | nt | nt | nt
COc1ccc(C2CC(c3ccccc3)=NN2S(=O)(=O)c2ccc(C)cc2)c(OC)c1 (stereo unspecified) | 7.3µM* | 8.2µM* | 3% | -6 | -9% | 2%
O=S(=O)(Nc1ccccc1Cl)c1ccc(NS(=O)(=O)c2cccs2)cc1 | -22% | 4% | 3% | 35 | -43% | -39%
Cc1nc2ncccn2c1-c1csc(Nc2ccc(N(C)C)cc2)n1 | 0.018µM* | 0.0052µM* | 12% | ? | -25% | -2%
Cc1ccccc1C(=O)N1CCCC(CCC(=O)N2CCN(c3ccccn3)CC2)C1 (stereo unspecified) | ? | -5% | 5% | -7 | -15% | -15%
O=c1c(O)c(-c2ccc(O)cc2)oc2ccc(O)cc12 | 13µM* | 13µM* | 11% | nt | nt | nt
CCCCCCN1C[C@H](n2cc(-c3ccc(F)cc3)nn2)[C@@H](O)C[C@@H]1c1ccc(C)cc1 | 13µM* | 13µM* | nt | 15 | ? | 11µM*
CSc1nc(N)nc2c1ncn2CC(=O)NCCCN1CCCC1=O | -11% | -23% | 1% | 0 | 5% | 8%
CN(Cc1ccccc1)C(=O)c1[nH]cnc1C(=O)Nc1ccc(Br)cc1F | ? | ? | nt | 22 | ? | -46%
COc1ccc(Nc2cc(C(=O)NC3CCC(C)CC3)c3ccccc3n2)cc1OC (stereo unspecified) | ? | ? | 2% | nt | -21% | -30%
Cc1ccc(Nc2c(-c3ccc(N4CCOCC4)cc3)nc3c(C)cccn23)cc1 | 15µM* | 16µM* | 9% | nt | -3% | -15%
CCc1ccc(-n2c(=O)c3c(C)c(C)sc3n(CC(=O)NCc3ccc(C)cc3)c2=O)cc1 | 2% | -3% | -2% | nt | 16% | 4%
Cc1cccc(N(C)S(=O)(=O)c2nnc(NC(=O)c3cccs3)s2)c1 | ? | -6% | 6% | nt | -38% | -23%
CCOC(=O)c1nnc(-c2ccc(C)cc2)nc1Sc1cccc(Cl)c1 | ? | 9.2µM* | -5% | 1 | 0% | 10%
COC(=O)c1cc(-c2c(C)oc3cc(OC)ccc3c2=O)c(C)o1 | 18µM* | 12µM* | 4% | 0 | -29% | -5%
COc1ccc(CCNC(=O)c2ccc(Cl)c(S(=O)(=O)N(C)c3ccccc3)c2)cc1 | 16µM* | 21µM* | 0% | ? | -22% | -15%
CCC1=Nc2cc(C(=O)N3CCC(C)CC3)ccc2Sc2ccc(C)cc21 | 16µM* | 16µM* | -5% | nt | ? | -23%
COc1ccc(NC(=O)Cn2c(=O)n(Cc3ccco3)c(=O)c3oc4ccccc4c32)cc1Cl | -29% | -18% | 3% | nt | ? | -10%
SMILES | DT40 TDP1 no CPT | DT40 TDP1 CPT | TDP1 block | IL1B secr inh | TGFb SMAD3 inh | HepG2 viability
N=c1c2c(ncn1CCN1CCOCC1)Oc1cc(O)ccc1C2c1ccccc1 (stereo unspecified) | ? | 1% | 5% | -75* | -3% | -9%
COc1ccc(CC(=O)N2CCC(C)(C(=O)NS(=O)(=O)C3CC3)C2)cc1OC (stereo unspecified) | -12% | 2% | nt | 23 | 0% | 5%
Cc1onc(-c2ccccc2Cl)c1C(=O)N1CCCCCC1 | -22% | -2% | -4% | 4 | 12% | 16%
O=C(CCNc1cc(Cl)cc(Cl)c1)c1cccs1 | ? | ? | -1% | -8 | ? | -4%
CCn1c(=O)cc(OCC(=O)N2CCN(c3ccc(C(C)=O)cc3)CC2)c2ccccc21 | -11% | -3% | 1% | nt | -8% | -23%
O=C(CN1CCC(c2nc3ccccc3s2)CC1)N1CCCCC1 | ? | ? | -3% | 43 | -25% | -16%
COC(=O)CN1C(=O)C(O)(CC(=O)c2ccc(Cl)cc2)c2ccccc21 (stereo unspecified) | ? | ? | -2% | 17 | 4% | -1%
Cc1ccccc1CCNC(=O)CCn1nc(C)c2c(C)n(-c3ccccc3)nc2c1=O | -2% | ? | 0% | -23 | 3% | -7%
COc1ccccc1CNC(=O)C1CCN(S(=O)(=O)c2ccc3c(c2)C(C)(C)C(=O)N3C)CC1 | ? | ? | nt | -4 | 1% | 6%
Cc1ccc2c(c1)N(C(=O)CCC(=O)N1CCC(C(N)=O)CC1)CCO2 | -9% | -1% | nt | 20 | 11% | -5%
O=C(CSc1ccccn1)Nc1ccc2ccccc2c1 | nt | nt | -4% | nt | nt | nt
O=C(NC(=S)Nc1ccc(N2CCOCC2)cc1)c1ccc(Cl)cc1 | -9% | -14% | 3% | 15 | -3% | 3%
Cc1[nH]c2ccccc2c1C(=O)CNc1ccc(Br)cc1 | ? | ? | nt | nt | ? | -31%
CCOC(=O)c1c(C)c(C(=O)Nc2ccc3c(c2)OCCO3)c(C)n1CC | 11µM* | 10µM* | 3% | 16 | 0% | -4%
